# Laboratory results published in PMC7862700, “An all-to-all approach to the identification of sequence-specific readers for epigenetic DNA modifications on cytosine”.
# Legend:
# Assay in all cases: DAPPL (digital affinity profiling via proximity ligation, sequencing); 10 mM Tris-HCl pH 7.5, 50 mM NaCl, 1 mM DTT, 4% glycerol, room temperature, 30 min; GST-TFs on glutathione beads, 16-mer random dsDNA library, 0.1% formaldehyde crosslink after washing; high values mean tight binding
# [1] = biological target: T1, FEV (Homo sapiens, UniProt Q99581 1-238); conditions: protein: recombinant; tags: N-terminal GST; dsDNA, one strand shown
# T1 sequence: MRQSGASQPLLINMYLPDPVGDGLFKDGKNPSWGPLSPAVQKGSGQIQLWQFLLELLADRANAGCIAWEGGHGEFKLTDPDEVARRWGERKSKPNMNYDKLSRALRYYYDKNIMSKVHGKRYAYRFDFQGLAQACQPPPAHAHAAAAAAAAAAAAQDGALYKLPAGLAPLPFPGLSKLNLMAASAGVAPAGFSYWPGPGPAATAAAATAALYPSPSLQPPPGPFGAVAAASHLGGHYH
# Summary of the method: (§1)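 Sequencing on an Illumina NextSeq500 followed washing, crosslinking with 0.1% formaldehyde, proximity ligation (BsaI/T4 ligase, 1 h, 37 °C) and PCR amplification of pools that had been incubated for 30 min at room temperature with 200 nmole of a random double-stranded 16-mer DNA library in Tris/NaCl/DTT/glycerol buffer. Each pool held DNA-barcoded human transcription factors, expressed in yeast as GST fusions and captured on glutathione beads, plus a tag-only sample. Binding signal is a hexamer's read frequency for a factor divided by its frequency in the tag-only sample.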
# [2] = biological target: ETV5 (Homo sapiens, UniProt P41161 1-510); conditions: protein: recombinant; tags: N-terminal GST; dsDNA, one strand shown
# Summary of the method: as §1
# [3] = biological target: HSF1 (Homo sapiens, UniProt Q00613 1-529); conditions: protein: recombinant; tags: N-terminal GST; chain copies: 3; dsDNA, one strand shown
# Summary of the method: as §1
# [4] = biological target: T2, SPIC (Homo sapiens, UniProt Q8N5J4 1-248); conditions: protein: recombinant; tags: N-terminal GST; dsDNA, one strand shown
# T2 sequence: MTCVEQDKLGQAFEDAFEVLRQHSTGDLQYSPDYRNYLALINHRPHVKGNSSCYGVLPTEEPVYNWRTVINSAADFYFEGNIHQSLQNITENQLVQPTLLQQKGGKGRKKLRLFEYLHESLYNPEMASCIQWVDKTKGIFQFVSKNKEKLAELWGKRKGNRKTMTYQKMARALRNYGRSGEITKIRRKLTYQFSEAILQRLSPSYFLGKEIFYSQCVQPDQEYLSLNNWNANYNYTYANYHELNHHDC
# Summary of the method: as §1
# [5] = biological target: ELF4 (Homo sapiens, UniProt Q99607 1-663); conditions: protein: recombinant; tags: N-terminal GST; dsDNA, one strand shown
# Summary of the method: as §1
# [6] = biological target: T3, ELK4 (Homo sapiens, UniProt P28324-2 1-405); conditions: protein: recombinant; tags: N-terminal GST; dsDNA, one strand shown
# T3 sequence: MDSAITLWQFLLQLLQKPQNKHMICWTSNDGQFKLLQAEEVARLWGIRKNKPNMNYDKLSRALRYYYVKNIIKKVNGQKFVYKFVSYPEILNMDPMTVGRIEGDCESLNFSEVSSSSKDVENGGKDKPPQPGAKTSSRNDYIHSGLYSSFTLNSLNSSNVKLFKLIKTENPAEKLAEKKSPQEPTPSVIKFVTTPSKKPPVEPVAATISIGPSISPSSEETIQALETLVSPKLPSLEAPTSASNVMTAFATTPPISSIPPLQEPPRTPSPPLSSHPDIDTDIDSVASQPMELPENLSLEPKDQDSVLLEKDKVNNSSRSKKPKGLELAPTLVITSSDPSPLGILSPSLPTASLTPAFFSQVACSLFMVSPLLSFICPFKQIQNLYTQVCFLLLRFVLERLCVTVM
# Summary of the method: as §1
# [7] = biological target: T4, ETV2 (Homo sapiens, UniProt O00321 1-342); conditions: protein: recombinant; tags: N-terminal GST; dsDNA, one strand shown
# T4 sequence: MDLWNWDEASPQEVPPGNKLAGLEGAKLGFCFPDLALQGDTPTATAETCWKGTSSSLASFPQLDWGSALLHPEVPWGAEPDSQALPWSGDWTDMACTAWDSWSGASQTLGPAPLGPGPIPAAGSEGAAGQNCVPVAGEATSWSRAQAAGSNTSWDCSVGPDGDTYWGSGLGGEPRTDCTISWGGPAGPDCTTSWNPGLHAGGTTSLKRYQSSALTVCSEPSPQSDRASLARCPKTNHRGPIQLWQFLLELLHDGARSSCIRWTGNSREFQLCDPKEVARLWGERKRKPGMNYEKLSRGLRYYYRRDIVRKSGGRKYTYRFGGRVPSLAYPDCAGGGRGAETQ
# Summary of the method: as §1
# [8] = biological target: T5, ELF3 (Homo sapiens, UniProt P78545 1-371); conditions: protein: recombinant; tags: N-terminal GST; dsDNA, one strand shown
# T5 sequence: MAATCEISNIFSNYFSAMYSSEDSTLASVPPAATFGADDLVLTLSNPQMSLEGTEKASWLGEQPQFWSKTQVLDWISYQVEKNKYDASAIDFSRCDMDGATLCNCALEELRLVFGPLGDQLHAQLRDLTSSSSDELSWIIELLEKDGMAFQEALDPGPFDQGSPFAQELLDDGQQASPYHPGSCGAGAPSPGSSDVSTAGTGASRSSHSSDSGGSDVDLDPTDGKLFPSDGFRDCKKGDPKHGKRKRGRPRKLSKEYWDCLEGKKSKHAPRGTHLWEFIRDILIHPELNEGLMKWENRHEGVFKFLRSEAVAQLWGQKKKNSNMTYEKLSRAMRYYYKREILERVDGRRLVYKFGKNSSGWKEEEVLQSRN
# Summary of the method: as §1
# [9] = biological target: CRX (Homo sapiens, UniProt O43186 1-299); conditions: protein: recombinant; tags: N-terminal GST; dsDNA, one strand shown
# Summary of the method: as §1
# [10] = biological target: ETV1 (Homo sapiens, UniProt P50549 1-477); conditions: protein: recombinant; tags: N-terminal GST; dsDNA, one strand shown
# Summary of the method: as §1
# [11] = biological target: T6, ERF (Homo sapiens, UniProt P50548 1-548); conditions: protein: recombinant; tags: N-terminal GST; dsDNA, one strand shown
# T6 sequence: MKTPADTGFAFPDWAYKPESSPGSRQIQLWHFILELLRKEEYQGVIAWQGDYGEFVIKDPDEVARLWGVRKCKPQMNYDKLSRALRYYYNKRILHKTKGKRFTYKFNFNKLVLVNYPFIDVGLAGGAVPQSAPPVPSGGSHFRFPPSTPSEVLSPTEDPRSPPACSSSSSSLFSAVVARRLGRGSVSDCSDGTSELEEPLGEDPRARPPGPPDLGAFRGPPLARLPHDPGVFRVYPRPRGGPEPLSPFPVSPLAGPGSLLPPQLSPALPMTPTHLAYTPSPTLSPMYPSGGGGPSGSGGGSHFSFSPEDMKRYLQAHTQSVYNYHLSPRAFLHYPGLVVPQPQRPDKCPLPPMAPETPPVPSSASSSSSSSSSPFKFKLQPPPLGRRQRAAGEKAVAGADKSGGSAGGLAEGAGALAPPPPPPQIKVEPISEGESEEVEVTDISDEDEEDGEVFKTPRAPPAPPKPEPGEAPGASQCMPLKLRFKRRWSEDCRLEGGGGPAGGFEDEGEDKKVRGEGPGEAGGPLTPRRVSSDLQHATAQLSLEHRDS
# Summary of the method: as §1
# [12] = biological target: T7, ETV3L (Homo sapiens, UniProt Q6ZN32 1-361); conditions: protein: recombinant; tags: N-terminal GST; dsDNA, one strand shown
# T7 sequence: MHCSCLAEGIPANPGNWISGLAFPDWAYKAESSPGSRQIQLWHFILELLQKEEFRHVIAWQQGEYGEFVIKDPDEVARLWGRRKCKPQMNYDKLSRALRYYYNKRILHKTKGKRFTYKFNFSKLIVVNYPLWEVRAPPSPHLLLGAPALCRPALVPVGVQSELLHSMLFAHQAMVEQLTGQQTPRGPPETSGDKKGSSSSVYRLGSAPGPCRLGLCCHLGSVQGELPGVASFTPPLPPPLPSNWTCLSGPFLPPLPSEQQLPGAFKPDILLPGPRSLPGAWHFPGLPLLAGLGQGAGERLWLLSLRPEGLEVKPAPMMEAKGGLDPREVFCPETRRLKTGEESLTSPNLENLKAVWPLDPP
# Summary of the method: as §1
# [13] = biological target: T8, ETS2 (Homo sapiens, UniProt P15036 1-469); conditions: protein: recombinant; tags: N-terminal GST; dsDNA, one strand shown
# T8 sequence: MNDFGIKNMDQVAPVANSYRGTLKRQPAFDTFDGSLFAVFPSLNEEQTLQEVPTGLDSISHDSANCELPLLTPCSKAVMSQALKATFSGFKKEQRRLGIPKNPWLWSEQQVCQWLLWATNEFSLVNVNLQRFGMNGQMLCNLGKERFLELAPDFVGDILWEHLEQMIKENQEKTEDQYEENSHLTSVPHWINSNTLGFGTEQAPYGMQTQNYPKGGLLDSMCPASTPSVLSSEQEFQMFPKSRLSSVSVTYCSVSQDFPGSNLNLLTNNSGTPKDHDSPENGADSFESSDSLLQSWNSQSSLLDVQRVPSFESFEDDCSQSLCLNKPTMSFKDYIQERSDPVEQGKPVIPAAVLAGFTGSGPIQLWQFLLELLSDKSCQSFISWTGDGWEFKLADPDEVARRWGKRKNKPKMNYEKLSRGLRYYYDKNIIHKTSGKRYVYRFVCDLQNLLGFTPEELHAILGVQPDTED
# Summary of the method: as §1
# [14] = biological target: T9, SPDEF (Homo sapiens, UniProt O95238 1-335); conditions: protein: recombinant; tags: N-terminal GST; dsDNA, one strand shown
# T9 sequence: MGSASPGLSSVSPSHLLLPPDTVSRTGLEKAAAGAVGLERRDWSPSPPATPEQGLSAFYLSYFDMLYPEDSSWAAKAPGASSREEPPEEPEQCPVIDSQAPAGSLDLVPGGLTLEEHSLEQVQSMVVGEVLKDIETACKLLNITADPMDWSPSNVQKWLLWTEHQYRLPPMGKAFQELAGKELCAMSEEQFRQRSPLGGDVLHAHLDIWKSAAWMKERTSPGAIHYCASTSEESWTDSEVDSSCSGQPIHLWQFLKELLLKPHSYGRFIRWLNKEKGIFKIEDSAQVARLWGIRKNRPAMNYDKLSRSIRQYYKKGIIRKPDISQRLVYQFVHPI
# Summary of the method: as §1
# [15] = biological target: T10, ETV7 (Homo sapiens, UniProt Q9Y603 1-341); conditions: protein: recombinant; tags: N-terminal GST; dsDNA, one strand shown
# T10 sequence: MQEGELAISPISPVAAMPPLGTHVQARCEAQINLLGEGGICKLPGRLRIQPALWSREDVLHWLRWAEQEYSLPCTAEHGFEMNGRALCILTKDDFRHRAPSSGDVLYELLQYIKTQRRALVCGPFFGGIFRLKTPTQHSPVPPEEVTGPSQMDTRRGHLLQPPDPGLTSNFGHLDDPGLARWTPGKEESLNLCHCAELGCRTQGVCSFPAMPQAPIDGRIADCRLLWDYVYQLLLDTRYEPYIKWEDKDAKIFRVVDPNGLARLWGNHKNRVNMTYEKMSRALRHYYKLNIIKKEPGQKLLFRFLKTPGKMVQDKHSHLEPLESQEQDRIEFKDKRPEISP
# Summary of the method: as §1
# [16] = biological target: T11, ELF5 (Homo sapiens, UniProt Q9UKW6-2 1-255); conditions: protein: recombinant; tags: N-terminal GST; dsDNA, one strand shown
# T11 sequence: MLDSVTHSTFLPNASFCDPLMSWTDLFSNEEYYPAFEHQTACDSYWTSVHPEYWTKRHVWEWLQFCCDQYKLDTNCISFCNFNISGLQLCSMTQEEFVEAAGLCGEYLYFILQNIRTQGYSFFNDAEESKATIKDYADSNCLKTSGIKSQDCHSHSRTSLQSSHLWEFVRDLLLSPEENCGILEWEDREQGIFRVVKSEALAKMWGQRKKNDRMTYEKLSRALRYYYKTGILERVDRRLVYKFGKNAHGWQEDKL
# Summary of the method: as §1
# [17] = biological target: T12, ETV3 (Homo sapiens, UniProt P41162-2 1-143); conditions: protein: recombinant; tags: N-terminal GST; dsDNA, one strand shown
# T12 sequence: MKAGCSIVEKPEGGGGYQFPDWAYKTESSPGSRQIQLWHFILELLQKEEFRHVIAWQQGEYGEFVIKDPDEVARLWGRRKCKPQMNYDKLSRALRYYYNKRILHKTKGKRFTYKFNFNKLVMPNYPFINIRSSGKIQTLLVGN
# Summary of the method: as §1
# [18] = biological target: ETV6 (Homo sapiens, UniProt P41212 1-452); conditions: protein: recombinant; tags: N-terminal GST; dsDNA, one strand shown
# Summary of the method: as §1
# Chain of ETV1 (P50549 whole entry): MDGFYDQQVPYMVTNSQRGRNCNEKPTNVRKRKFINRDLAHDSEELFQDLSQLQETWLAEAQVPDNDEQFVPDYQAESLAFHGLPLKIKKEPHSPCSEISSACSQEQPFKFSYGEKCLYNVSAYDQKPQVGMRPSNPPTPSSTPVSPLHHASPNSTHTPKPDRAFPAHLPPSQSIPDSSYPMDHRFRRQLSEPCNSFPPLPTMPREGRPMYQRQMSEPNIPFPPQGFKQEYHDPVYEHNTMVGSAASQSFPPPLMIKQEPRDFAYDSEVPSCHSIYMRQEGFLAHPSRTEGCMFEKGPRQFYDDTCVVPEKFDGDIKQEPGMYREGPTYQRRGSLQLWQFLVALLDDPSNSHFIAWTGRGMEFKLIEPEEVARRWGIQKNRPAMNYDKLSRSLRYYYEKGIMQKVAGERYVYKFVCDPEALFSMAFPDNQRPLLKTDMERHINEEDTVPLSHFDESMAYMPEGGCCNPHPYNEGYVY
# Chain of ETV6 (P41212 whole entry): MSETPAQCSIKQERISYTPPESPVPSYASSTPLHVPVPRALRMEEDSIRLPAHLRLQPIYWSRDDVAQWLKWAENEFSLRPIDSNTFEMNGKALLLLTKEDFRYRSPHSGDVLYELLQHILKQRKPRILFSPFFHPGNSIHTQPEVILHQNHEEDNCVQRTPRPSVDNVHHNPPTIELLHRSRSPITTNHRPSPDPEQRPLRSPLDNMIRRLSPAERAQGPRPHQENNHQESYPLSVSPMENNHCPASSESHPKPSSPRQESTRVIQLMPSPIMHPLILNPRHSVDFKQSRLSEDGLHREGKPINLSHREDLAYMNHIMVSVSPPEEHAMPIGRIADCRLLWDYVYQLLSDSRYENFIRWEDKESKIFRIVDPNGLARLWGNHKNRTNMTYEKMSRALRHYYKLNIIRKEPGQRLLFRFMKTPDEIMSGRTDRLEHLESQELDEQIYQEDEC
# Chain of CRX (O43186 whole entry): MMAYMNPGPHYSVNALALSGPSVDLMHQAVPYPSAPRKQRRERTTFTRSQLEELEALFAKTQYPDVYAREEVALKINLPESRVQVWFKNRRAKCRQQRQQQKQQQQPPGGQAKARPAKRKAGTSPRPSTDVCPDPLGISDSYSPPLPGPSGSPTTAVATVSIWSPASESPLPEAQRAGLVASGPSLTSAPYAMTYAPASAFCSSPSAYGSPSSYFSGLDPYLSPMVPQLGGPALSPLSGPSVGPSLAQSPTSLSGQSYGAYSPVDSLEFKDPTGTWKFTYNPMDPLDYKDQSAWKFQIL
# Chain of HSF1 (Q00613 whole entry): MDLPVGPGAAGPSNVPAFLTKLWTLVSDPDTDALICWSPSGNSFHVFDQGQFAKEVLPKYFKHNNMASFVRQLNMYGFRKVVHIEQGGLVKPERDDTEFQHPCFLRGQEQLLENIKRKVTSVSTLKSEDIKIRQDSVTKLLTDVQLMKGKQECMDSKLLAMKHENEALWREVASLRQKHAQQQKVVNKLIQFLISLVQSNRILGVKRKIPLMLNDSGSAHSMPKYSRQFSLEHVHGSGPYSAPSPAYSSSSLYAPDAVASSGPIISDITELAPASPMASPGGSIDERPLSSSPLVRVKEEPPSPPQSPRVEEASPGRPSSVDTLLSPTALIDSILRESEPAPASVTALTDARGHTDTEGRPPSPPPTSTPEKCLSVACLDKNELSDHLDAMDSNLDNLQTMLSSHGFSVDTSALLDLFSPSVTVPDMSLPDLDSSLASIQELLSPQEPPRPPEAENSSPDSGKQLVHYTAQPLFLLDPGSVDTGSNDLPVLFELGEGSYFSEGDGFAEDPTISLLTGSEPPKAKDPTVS
# Chain of ETV5 (P41161 whole entry): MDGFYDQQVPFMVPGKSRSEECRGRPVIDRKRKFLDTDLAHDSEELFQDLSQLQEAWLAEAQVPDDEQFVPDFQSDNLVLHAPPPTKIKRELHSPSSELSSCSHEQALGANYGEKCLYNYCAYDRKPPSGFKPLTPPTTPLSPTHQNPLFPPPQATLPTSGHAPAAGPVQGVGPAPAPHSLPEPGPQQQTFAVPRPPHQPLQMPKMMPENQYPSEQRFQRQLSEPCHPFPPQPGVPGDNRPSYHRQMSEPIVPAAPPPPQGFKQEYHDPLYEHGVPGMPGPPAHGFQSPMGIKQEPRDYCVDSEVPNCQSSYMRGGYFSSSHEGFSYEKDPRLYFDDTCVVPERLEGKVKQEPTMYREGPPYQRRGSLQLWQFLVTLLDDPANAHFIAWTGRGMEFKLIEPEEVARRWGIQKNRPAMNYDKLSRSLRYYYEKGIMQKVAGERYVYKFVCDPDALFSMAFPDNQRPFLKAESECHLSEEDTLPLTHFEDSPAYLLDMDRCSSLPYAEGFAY
# Chain of ELF4 (Q99607 whole entry): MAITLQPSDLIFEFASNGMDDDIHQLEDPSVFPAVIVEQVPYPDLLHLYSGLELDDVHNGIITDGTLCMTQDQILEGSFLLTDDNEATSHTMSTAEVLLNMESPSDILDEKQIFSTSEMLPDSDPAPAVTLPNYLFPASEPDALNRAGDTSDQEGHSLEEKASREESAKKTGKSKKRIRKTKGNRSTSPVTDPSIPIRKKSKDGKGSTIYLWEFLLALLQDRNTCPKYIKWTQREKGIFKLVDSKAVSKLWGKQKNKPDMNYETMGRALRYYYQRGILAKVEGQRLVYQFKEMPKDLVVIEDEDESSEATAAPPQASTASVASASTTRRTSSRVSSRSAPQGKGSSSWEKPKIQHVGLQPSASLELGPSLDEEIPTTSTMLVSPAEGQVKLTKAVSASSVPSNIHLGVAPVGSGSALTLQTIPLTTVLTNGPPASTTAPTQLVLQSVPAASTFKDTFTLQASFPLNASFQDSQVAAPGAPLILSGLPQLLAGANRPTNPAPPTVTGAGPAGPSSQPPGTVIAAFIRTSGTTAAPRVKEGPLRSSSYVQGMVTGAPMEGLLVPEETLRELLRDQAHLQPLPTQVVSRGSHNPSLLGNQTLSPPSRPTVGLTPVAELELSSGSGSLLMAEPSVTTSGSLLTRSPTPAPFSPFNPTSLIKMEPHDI
sequence,measurement,setting,value
CATCTT,binding signal,[1],"1.16 fold enrichment (6-mer frequency, TF over GST control)"
same,binding signal,[2],"1.21 fold enrichment (6-mer frequency, TF over GST control)"
same,binding signal,[3],"1.17 fold enrichment (6-mer frequency, TF over GST control)"
same,binding signal,[4],"1.11 fold enrichment (6-mer frequency, TF over GST control)"
same,binding signal,[5],"1.12 fold enrichment (6-mer frequency, TF over GST control)"
same,binding signal,[6],"1.31 fold enrichment (6-mer frequency, TF over GST control)"
same,binding signal,[7],"1.29 fold enrichment (6-mer frequency, TF over GST control)"
same,binding signal,[8],"1.23 fold enrichment (6-mer frequency, TF over GST control)"
same,binding signal,[9],"1.33 fold enrichment (6-mer frequency, TF over GST control)"
same,binding signal,[10],"1.24 fold enrichment (6-mer frequency, TF over GST control)"
same,binding signal,[11],"1.26 fold enrichment (6-mer frequency, TF over GST control)"
same,binding signal,[12],"1.28 fold enrichment (6-mer frequency, TF over GST control)"
same,binding signal,[13],"1.23 fold enrichment (6-mer frequency, TF over GST control)"
same,binding signal,[14],"1.03 fold enrichment (6-mer frequency, TF over GST control)"
same,binding signal,[15],"1.25 fold enrichment (6-mer frequency, TF over GST control)"
same,binding signal,[16],"1.17 fold enrichment (6-mer frequency, TF over GST control)"
same,binding signal,[17],"1.18 fold enrichment (6-mer frequency, TF over GST control)"
same,binding signal,[18],"1.25 fold enrichment (6-mer frequency, TF over GST control)"
